The campaign covered roughly 39,000 compounds. About 3,300 (8.5%) were called active. The entries come from a sample that favours actives as a whole.
System: HepG2
Assay: cytotoxicity call (relative viability < 0.9)
Settings: 10 µM

| SMILES | cytotoxicity call |
| --- | --- |
| O=C1O[C@H](c2ccccc2)[C@H](c2ccccc2)N2[C@H]1[C@@H](C(=O)O)[C@]1(C(=O)Nc3ccc(C#CC4=CCCCC4)cc31)[C@H]2C1CCCCC1 | active |
| Cc1noc(C)c1S(=O)(=O)Nc1cccc2c1O[C@H](CN(C)S(=O)(=O)c1c(C)noc1C)[C@H](C)CN([C@@H](C)CO)C2=O | inactive |
| Cc1noc(C)c1S(=O)(=O)N(C)C[C@@H]1Oc2ccc(NS(C)(=O)=O)cc2CC(=O)N([C@H](C)CO)C[C@@H]1C | inactive |
| Cc1cc(C(=O)Nc2cccc3c2O[C@@H](CN(C)S(=O)(=O)c2cccs2)[C@@H](C)CN([C@@H](C)CO)C3=O)n(C)n1 | inactive |
| C[C@@H]1CN([C@H](C)CO)C(=O)c2cc(NC(=O)Cn3cnnn3)ccc2O[C@@H]1CN(C)S(=O)(=O)c1cccs1 | inactive |
| C[C@@H]1CCCCO[C@H](CN(C)Cc2ccc3c(c2)OCO3)[C@H](C)CN([C@H](C)CO)C(=O)c2cc(NC(=O)NC3CCCCC3)ccc2O1 | inactive |
| C[C@@H]1CN([C@@H](C)CO)C(=O)c2cc(NC(=O)Nc3cccc4ccccc34)ccc2O[C@@H](C)CCCCO[C@H]1CN(C)Cc1ccc2c(c1)OCO2 | active |
| Cc1noc(C)c1NC(=O)N(C)C[C@H]1OCCCC[C@H](C)Oc2ccc(NC(=O)C3CCCCC3)cc2C(=O)N([C@H](C)CO)C[C@@H]1C | inactive |
| Cc1ccc(S(=O)(=O)N(C)C[C@H]2OCCCC[C@H](C)Oc3ccc(NC(=O)NC4CCCCC4)cc3C(=O)N([C@@H](C)CO)C[C@H]2C)cc1 | inactive |
| C[N+](C)(C)CCCCNC(=O)[C@@H]1C[C@@H]2C(=O)N[C@@H](CCCC[N+](C)(C)C)C(=O)N2[C@@H]1c1ccc(O)cc1 | inactive |
| C[C@@H]1CN([C@@H](C)CO)C(=O)c2cc(/C=C/c3ccccc3)cnc2O[C@H]1CN(C)C(=O)C1CCOCC1 | inactive |
| C[C@@H]1CN([C@@H](C)CO)C(=O)c2cccc(NC(=O)CCCCCC(=O)Nc3ccccc3N)c2O[C@H]1CN(C)CC1CCCCC1 | inactive |
| C[C@@H]1CN([C@H](C)CO)C(=O)c2cc(NC(=O)NC3CCCCC3)ccc2O[C@@H](C)CCCCO[C@H]1CN(C)S(=O)(=O)c1ccc(F)cc1 | inactive |
| Cc1ccccc1/C=C(\C#N)c1nc(-c2ccccc2)cs1 | active |
| C[C@H](CO)N1C[C@H](C)[C@@H](CN(C)C(=O)Nc2ccc(F)cc2)Oc2c(NC(=O)c3nc4ccccc4s3)cccc2C1=O | inactive |
| C[C@H](CO)N1C[C@H](C)[C@H](CN(C)C(=O)c2ccccc2)OCCCC[C@H](C)Oc2ccc(NC(=O)c3ccccc3)cc2C1=O | inactive |
| COc1ccc(CN(C)C[C@H]2OCCCC[C@H](C)Oc3ccc(NC(=O)c4ccccc4)cc3C(=O)N([C@H](C)CO)C[C@H]2C)cc1 | inactive |
| COc1ccc(S(=O)(=O)N(C)C[C@@H]2Oc3ccc(NS(=O)(=O)c4cn(C)cn4)cc3CC(=O)N([C@@H](C)CO)C[C@@H]2C)cc1 | inactive |
| Cc1noc(C)c1NC(=O)Nc1ccc2c(c1)C(=O)N([C@@H](C)CO)C[C@H](C)[C@H](CN(C)S(=O)(=O)c1ccc(F)cc1)OCCCC[C@H](C)O2 | inactive |

| SMILES | cytotoxicity call |
| --- | --- |
| C[C@@H]1CN([C@@H](C)CO)C(=O)c2cccc(NS(C)(=O)=O)c2O[C@H]1CN(C)Cc1ccc2c(c1)OCO2 | inactive |
| COc1ccc(S(=O)(=O)Nc2ccc3c(c2)CC(=O)N([C@H](C)CO)C[C@H](C)[C@H](CN(C)S(=O)(=O)c2ccc(C)cc2)O3)cc1 | inactive |
| C[C@H](C(=O)O)N1CCCC1=O | inactive |
| CO[C@H]1C[C@H](O[C@H]2[C@H](C)O[C@@H](O[C@@H]3/C(C)=C/C[C@@H]4C[C@@H](C[C@]5(C=C[C@H](C)[C@@H](C6CCCCC6)O5)O4)OC(=O)[C@@H]4C=C(C)[C@@H](O)[C@H]5OC/C(=C\C=C\[C@@H]3C)[C@]54O)C[C@@H]2OC)O[C@@H](C)[C@@H]1O | inactive |
| CCCC[C@@H](O)c1ccccc1 | inactive |
| C[C@@H]1CN([C@H](C)CO)C(=O)Cc2cc(NC(=O)Nc3ccc(C(F)(F)F)cc3)ccc2O[C@@H]1CN(C)S(=O)(=O)c1ccc(Cl)cc1 | active |
| C[C@H](CO)N1C[C@H](C)[C@@H](CN(C)Cc2ccc(C(F)(F)F)cc2)OCCCC[C@H](C)Oc2ccc(NC(=O)Cc3ccccc3)cc2C1=O | active |
| Cn1c(CC#N)n[nH]c1=S | inactive |
| C[C@@H]1CCCCO[C@@H](CN(C)Cc2ccncc2)[C@H](C)CN([C@H](C)CO)C(=O)c2cc(NC(=O)Nc3ccc4c(c3)OCO4)ccc2O1 | inactive |
| NC(=S)Nc1ccncc1 | inactive |
| CNC[C@H]1OCCCC[C@@H](C)Oc2ccc(NC(=O)Nc3cccc4ccccc34)cc2C(=O)N([C@H](C)CO)C[C@H]1C | inactive |
| C/C=C/c1cnc2c(c1)C(=O)N([C@H](C)CO)C[C@@H](C)[C@@H](CN(C)S(=O)(=O)c1ccc(OC)cc1)O2 | inactive |
| CC(C)CC(=O)Nc1cncc(-c2ccc3[nH]nc(-c4nc5cncc(-c6cccc(F)c6)c5[nH]4)c3c2)c1 | active |
| C[C@H]1CN([C@@H](C)CO)C(=O)c2cccc(NS(=O)(=O)c3ccc(Cl)cc3)c2O[C@H]1CN(C)C(=O)Nc1ccc(C(F)(F)F)cc1 | inactive |
| O=C(O)C=CC(=O)O.OCCOCCN1CCN(C2=Nc3ccccc3Sc3ccccc32)CC1 | inactive |
| COCC#Cc1ccc2c(c1)O[C@@H](CN(C)S(=O)(=O)c1ccc(OC)cc1)[C@H](C)CN([C@H](C)CO)S2(=O)=O | inactive |
| C[C@@H]1CN([C@@H](C)CO)C(=O)c2cc(C#Cc3ccncc3)cnc2O[C@H]1CN(C)S(=O)(=O)c1ccccc1F | active |
| C[C@@H]1CN([C@@H](C)CO)C(=O)c2cc(NC(=O)CCCN(C)C)ccc2O[C@@H]1CN(C)Cc1ccccc1 | inactive |

From the antibiotic and cytotoxicity screens of Wong et al. (2023)
